Pf growth 48h: P. falciparum growth inhibition at 48 hours (one generation); P. falciparum luciferase growth in erythrocytes, 48 h; Potency, µM (series often up to 28.7 µM), for inactives: at the top dose activity change, negative = inhibition, usual class: inhibitors; 310,000 compounds, 5.9% hits; also: potency is read from the fitted curve at half-maximal effect; % is scaled to controls: 0 for no effect and ±100 for the full control effect
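First compound was added to culture medium, then infected red cells at 0.1% parasitemia and 2% hematocrit (final). After incubation at 37 C under 5% CO2, luciferase detection reagent was dispensed and light output recorded.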
SARS PLP yeast: SARS-CoV PLP inhibition in yeast; S. cerevisiae expressing SARS-CoV PLpro, growth rescue; Potency, µM (titrated, usually from 32.9 µM), for inactives: at the highest dose activity, positive = growth rescue, usual class: activators; 330,000 compounds, 0.19% hits; calls by dose curve; also: potency is read from the fitted curve at half-maximal effect; 0% is about no effect; nearly all actives have a fitted effect of over 55% in size
CHX counter: counter-screen hit for Shiga toxin inhibitors, cycloheximide. cell reporter, cycloheximide protein synthesis inhibition counterscreen. max response, %. 300,000 compounds, 12% hits. AID 2314; in the data active = max response mostly above about 13%, no sharp cut-off; inactive = mostly below about 14%; also: read at 38.3 µM for the half of the compounds with a filed dose; 0% is about no effect
Pf growth 96h: inhibits malaria parasite growth, 96 h; 320,000 compounds, 6.9% hits; Potency, µM (series often up to 28.7 µM), inactives show at the highest dose activity change, negative = inhibition, hits mostly inhibitors; P. falciparum luciferase reporter growth, 96 h; also: potency is read from the fitted curve at half-maximal effect; % is scaled to controls: 0 for no effect and ±100 for the full control effect
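Luminescence readout: decreased luciferase signal marks inhibited growth of reporter-expressing P. falciparum in infected red cells (2% hematocrit, 0.05% parasitemia final), exposed to compound two generations (96 h, 37 C, 5% CO2).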
AMA1 RON2 block: AMA1-RON2 (P. falciparum) interaction inhibition; AlphaScreen AMA1-biotinylated RON2 peptide binding; Potency, µM (top dose mostly 58.2 µM), for the others: top-dose activity change, negative = inhibition, hits mostly inhibitors; 360,000 compounds, 0.2% hits;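 also: potency is read from the fitted curve at half-maximal effect; 0% = vehicle wells and -100% = peptide control; nearly all actives have a fitted effect of over 45% in size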
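AMA1 (3D7) with his tag at 25 nM final met compounds first, then biotinylated RON2 peptide at 25 nM; detection used donor plus acceptor beads, 10 µg/mL apiece, read by AlphaScreen after 30 min at room temperature.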
Shiga inhibitor: inhibitors of Shiga toxin in Vero cells. Vero cells, Shiga toxin protein synthesis inhibition reporter. AID 2315. inhibition, % at 38.7 µM. 290,000 compounds, 9.2% hits; in the data active = inhibition mostly above about 28%, no sharp cut-off; inactive = mostly below about 43%; also: 0% is about no effect
Numbers without * were called inactive; i = inactive; ? = inconclusive; nt = no result given; [ ] = dose if it differs, or a comment. This is a sample that favours compounds with a hit; in the whole collection about 19% have one here. Unless noted, calls follow the shape of the dose curve; as a rule, active = well fitted curve in the direction sought with a large enough effect; inconclusive = small, poorly fitted or top-dose-only effect, or another doubt; inactive = no such curve, though single readings can be large; an effect the other way counts as inactive or inconclusive.

SMILES | Pf growth 48h | SARS PLP yeast | CHX counter | Pf growth 96h | AMA1 RON2 block | Shiga inhibitor
CC1OC(OC2C(CO)OC(OCC3OC(OC(=O)[C@@]45CCC(C)(C)C[C@@H]4C4=CC[C@@H]6[C@@]7(C)CCC(OC8OCC(O)C(O)C8OC8OC(C)C(O)C(O)C8O)[C@@](C)(CO)C7CC[C@@]6(C)[C@]4(C)CC5)C(O)C(O)C3O)C(O)C2O)C(O)C(O)C1O (stereo not given in full) | nt | nt | nt | nt | 0% | nt
NS(=O)(=O)c1ccc(CCNC(=O)C2CCCCC2)cc1 | ? | 2% | -4 | 101% | -4% | -15
Cc1cccc(CC2CC(=O)N(c3nc4ccccc4s3)C2=O)c1 (stereo not given) | -3% | 0% | -1 | 92%[1.15 µM] | -10% | -7
COc1ccc(-c2csc(C(C)(NC(C)=O)c3ccccc3)n2)cn1 (stereo not given) | nt | nt | nt | nt | -10% | nt
CNc1nnc(-c2cc3ccccc3oc2=O)s1 | 45% | -8% | 38* | -1% | -1% | 83*
CCOC(=O)N1CCN(Cc2nc(CC3CC3)no2)CC1 | 47% | 1% | 27* | -9% | -4% | 34*
CN(C)c1ccc(NC(=S)c2ccc3ccccc3n2)cc1 | 104% | -4% | 32* | 147% | ? | 113*
CCOn1c(=O)c(-c2cc3ccccc3o2)[n+]([O-])c2ccccc21 | 92% | -3% | 47* | -55% | -3% | 163*
CC(=O)c1ccc(OCCCC(=O)Nc2ccc3c(c2)OCCO3)cc1 | -21% | 0% | nt | ? | 13% | nt
Cc1cc(NC(=O)c2c(Br)cnn2C)no1 | 28% | -6% | -3 | -2% | -4% | -1
CCOC(=O)c1cn2nc(-c3ccc(OCC)cc3)cc2nc1C1CCN(C(=O)OC(C)(C)C)CC1 | nt | 0% | -4 | ? | -2% | -11
CN(C)c1ccc(N2CC(C)(C)C2=O)cc1 | -3% | -4% | 33* | 52% | -9% | 44*
O=C(CCn1c(=O)oc2ccccc21)N1CCc2ccccc21 | ? | -1% | 18 | 1% | -4% | -6
O=C(Oc1ccc(-c2ccccc2)cc1)N1CCOCC1 | 151% | 0% | 39* | nt | -5% | 109*
CCOC(=O)CSc1nc(=O)n2cc(C)ccc2n1 | 34% | 1% | 17* | -3% | -6% | 33
Cc1nnc(NC(=O)c2cccc(F)c2)s1 | 102% | -6% | 7 | ? | -1% | -3
CCCNC(=O)Cn1c(-c2ccc(F)cc2)cc(C(=O)OCC)c1C | -13% | -5% | -1 | -28% | -20% | 17
Cn1c(CSCc2ccc(F)cc2)nnc1SCC(=O)Nc1cccc(C(=O)O)c1 | 2% | 1% | -3 | 0% | 5% | -10
O=C(CC1S/C(=N/N=C2CCCCCC2)NC1=O)Nc1ccc(Br)cc1F (stereo not given) | 5% | -15% | 7 | -4% | 82% | -29
CN(C)C(=O)C12CCC(C)(c3nc4ccccc4nc31)C2(C)C (stereo not given) | -26% | 2% | 4 | 2.6µM* | 7% | -7
Cc1ccc(NC(=O)C(=O)NCc2ccccn2)cc1 | 220% | -2% | 29* | 13% | 9% | 87*
OC1(c2ccccc2Cl)NN=C2CCCCCN21 (stereo not given) | -10% | 0% | -2 | 61% | 1% | 21
O=C(NCCN1CCOCC1)C1(C(F)(F)F)C/C(=C\CCO)CCCO1 (stereo not given) | nt | nt | 0 | nt | nt | -6
COc1ccccc1C(=O)NCCC(=O)NCC1COc2ccccc2O1 (stereo not given) | -13% | -5% | nt | ? | 3% | nt
COc1cc(/C=C(\C#N)C(=O)Nc2cccc(C(=O)O)c2)ccc1OCc1ccc(C)cc1 | 17% | -2% | 26* | 7% | -3% | 74*
SMILES | Pf growth 48h | SARS PLP yeast | CHX counter | Pf growth 96h | AMA1 RON2 block | Shiga inhibitor
CCC(C)(c1nnnn1-c1c(C)cccc1C)N(N=O)c1ccccc1Cl (stereo not given) | ? | -11% | -1 | ? | -17% | -7
COc1ccc(CC(=O)N2CCc3ccccc32)cc1 | 127% | 11% | 31* | -23% | 6% | 80*
Cc1ccc(C(C)NC(=O)c2cc3ccccc3oc2=O)cc1C (stereo not given) | 66% | -5% | 2 | 140% | 6% | nt
COc1ccc(S(=O)(=O)n2ccc(-c3ccc(OCCN(C)c4ccccn4)cc3)n2)cc1 | 4.7µM* | -6% | 6 | 10µM* | -15% | -5
N#C/C(=C\c1ccc(OCc2ccc(Cl)cc2)cc1)C(=O)Nc1cccc(C(=O)O)c1 | 22% | -8% | 18* | 13% | 2% | 34*
O=C(OCCOc1ccccc1Cl)c1ccc(-n2cnnn2)cc1 | 81% | -7% | 36* | 37% | 14% | 75
Cc1cc(N/C=C2\CCCCC2=O)no1 | 42% | -3% | 16* | -14% | 3% | 38
O=C(c1cc(-c2cccc(Cl)c2)on1)N1CCOCC1 | 129% | -7% | 25* | 20% | -10% | 137*
Cc1cccc(CSc2nnc(-c3cnccn3)n2C)c1 | -36% | 0% | 17* | 33% | -1% | 45*
CC1=C(C(=O)OC(C)C)C(c2cccc([N+](=O)[O-])c2)C(C(=O)OC2CN(C(c3ccccc3)c3ccccc3)C2)=C(N)N1 (stereo not given) | 7.6µM* | nt | nt | -3% | nt | nt
O=C(CCn1cccc1)N1CCc2ccccc21 | 16% | -2% | 53* | 87% | -6% | 17
CC1(C)Oc2ccc(NC(=O)C3COc4ccccc4O3)cc2O1 (stereo not given) | 33% | -29% | 35* | 12% | 8% | 72
Cc1cc(C(=O)Nc2ccc(C)c(C)c2)n(-c2ccccc2)n1 | -8%[0.00184 µM] | 0% | 1 | 3% | 3% | 1
COc1ccc(-n2nnnc2C(c2ccccc2)N2CCN(C/C=C/c3ccccc3)CC2)cc1 (stereo not given) | nt | nt | nt | nt | -28% | nt
Cc1cccn2c(=O)nc(SCC(=O)c3ccccc3)nc12 | 21% | nt | nt | 3% | 0% | nt
O=S(=O)(c1ccccc1)N(CC1CO1)c1ccccc1 (stereo not given) | -7% | 1% | 13 | 50% | 6% | 11
CCOC(=O)C(=CNc1ccc2c(c1)c1ccccc1n2CC)C(=O)OCC | 44% | -1% | -1 | 52% | 48% | -5
COc1ccccc1NC(=O)c1ccc(NC(=O)CSc2ncn[nH]2)cc1 | 14% | 18% | 6 | 46% | -6% | 5
c1ccc(NCc2ccccn2)cc1 | 22% | 0% | 18* | 0% | 26% | 95*
O=c1c2c3c(sc2n2cnnc2n1Cc1ccccc1)CN(Cc1ccccc1)CC3 | 10µM* | -9% | -2 | ? | ? | 14

Compound activity deposited in PubChem by National Center for Advancing Translational Sciences (NCATS).
